High-throughput results (PubChem BioAssay)
Shown is part of a subset that was picked to be rich in hits.
Shh pathway inh: blocks Sonic Hedgehog signaling. Shh-LIGHT2 Gli-luciferase reporter, 30 h. inhibition, % (concentration not given with the values). 22,000 compounds, 2.1% hits;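 active = mean inhibition across valid replicates above about 65%, limit read from the data; inconclusive = mean under the limit, yet half or more replicates past it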;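 note: pathway switched on by Shh-conditioned medium diluted 1 in 25 in low serum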
PD-1 reverse act: reversal of PD-1 mediated T-cell inhibition; activation, % (test concentration not listed); AID 2316; primary human CD4 T cells, PD-L1 beads, CellTiter-Glo 96 h; 29,000 tested, under 10 active; call rule not given here;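 note: 0% = median vehicle wells and 100% = positive control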
MITF inh: blocks MITF activity; TRPM1 promoter luciferase, luminescence, 24 h; AID 2240; inhibition, % (concentration not given with the values); 37,000 compounds, 0.28% hits; in the data active = inhibition above about 85%; inconclusive = no clear call, values can overlap the other calls; inactive = below about 68%;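 note: human melanocyte line stably carrying TRPM1 promoter luciferase reporter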
Numbers without * were called inactive; u = inconclusive; x = no result given.

SMILES | Shh pathway inh | PD-1 reverse act | MITF inh
c1cncc(C2N=C(c3cnccn3)NN2)c1 (stereo unspecified) | -52.6 | 5.2 | -44.4
COC1CC(O[C@H]2CC[C@@]3(C)C(CCC4C3CC[C@]3(C)C(C5=CC(=O)OC5)CCC43O)C2)OC(C)C1OC1OC(COC2OC(CO)C(O)C(O)C2O)C(O)C(O)C1O (stereo partly specified) | -0.4 | -5.8 | 9.0
Cc1cc(Br)c(NC(=O)C2C(C)(C)C2(C)C)c(Br)c1 | 64.6* | -5.2 | 11.3
CC[C@H]1CN2CCc3cc(OC)c(OC)cc3[C@@H]2C[C@@H]1C[C@H]1NCCc2cc(O)c(OC)cc21 | 85.9* | x | 88.1*
CCC(C)[C@H]1C(=O)O[C@H](C(C)C)C(=O)N(C)[C@@H](C(C)CC)C(=O)O[C@H](C(C)C)C(=O)N(C)[C@@H](C(C)CC)C(=O)O[C@H](C(C)C)C(=O)N1C (stereo partly specified) | 103.9* | -14.1 | 96.1*
CC(=O)c1cccc(NC(=O)CSC2c3ccccc3-c3ccccc32)c1 | x | -0.8 | 4.9
O=C(Cn1cc(C(=O)c2ccccc2)c2ccccc21)NCC1CCCO1 (stereo unspecified) | x | 0.0 | -5.7
COCc1cc(OC(=O)N(C)C)nc2c1c(-c1cccs1)nn2C | 18.6 | -3.4 | 0.3
C[C@@H]1O[C@@H](O[C@H]2C[C@@H](O)[C@]3(CO)C4C(CC[C@]3(O)C2)[C@@]2(O)CC[C@H](C3=CC(=O)OC3)[C@@]2(C)C[C@H]4O)[C@H](O)[C@H](O)[C@H]1O (stereo partly specified) | -15.9 | x | 6.8
CC1OC(O[C@H]2C[C@@H](O)[C@]3(CO)[C@H]4[C@H](O)C[C@]5(C)[C@@H](C6=CC(=O)OC6)CC[C@]5(O)[C@@H]4CC[C@]3(O)C2)C(O)C(O)C1O (stereo partly specified) | -24.9 | -51.5 | 5.6
C[C@H]1O[C@@H](O[C@H]2C[C@@H](O)[C@]3(CO)C4C(CC[C@]3(O)C2)[C@@]2(O)CC[C@H](C3=CC(=O)OC3)[C@@]2(C)C[C@H]4O)[C@@H](O)[C@@H](O)[C@H]1O (stereo partly specified) | -21.7 | -28.6 | 30.6
CC1=CC(=O)C2=C(C)C[C@H](O)[C@@H]3[C@H](OC(=O)[C@H]3C)[C@H]12 | -1.6 | x | 3.1
CC1=C2C[C@H]3[C@@H](CC=C4C[C@@H](O)CC[C@@]43C)[C@@H]2CC[C@]12O[C@@H]1C[C@H](C)CN[C@H]1[C@H]2C | 88.9* | x | 11.4
CC1(C)C(C(=O)Nc2ccccc2C#N)C1(C)C | -37.2 | 0.2 | 6.1
COc1cc(C2c3cc4c(cc3CC3COC(=O)C32)OCO4)cc(OC)c1OC (stereo unspecified) | 80.0* | -9.4 | 47.9
CC1C/C=C/C2C3OC3(C)C(C)C3C(Cc4ccccc4)NC(=O)C23OC(=O)O/C=C/C(C)(O)C1=O (stereo unspecified) | 44.1 | -26.3 | 40.9
O=c1[nH]c2ccccc2n1C1CCN(CCCC(c2ccc(F)cc2)c2ccc(F)cc2)CC1 | 72.8* | x | 56.5
Oc1ccc2c3c1OC1[C@@H](O)CC[C@@]4(O)[C@@H](C2)N(CC2CCC2)CC[C@]314 (stereo partly specified) | -0.9 | x | -0.5
c1cncc(C2Nc3ccccc3-n3cccc32)c1 (stereo unspecified) | -41.3 | -6.2 | -31.2
CO/C1=C/C(C)=C/[C@@H](C)[C@@H](O)[C@@H](C)C/C(C)=C/C=C\[C@H](OC)[C@@H]([C@@H](C)[C@@H](O)[C@H](C)[C@@]2(O)C[C@@H](O)[C@H](C)[C@@H](C(C)C)O2)OC1=O | 97.3* | -33.1 | -60.7
C[C@@H]1CCC/C=C/[C@H]2C[C@@H](O)C[C@@H]2[C@@H](O)/C=C\C(=O)O1 | 101.2* | -6.1 | 87.2*
CCCC(=O)O[C@@H]1[C@@H](C)[C@@]2(O)[C@@H](C=C(CO)C[C@]3(O)C(=O)C(C)=C[C@@H]23)[C@@H]2C(C)(C)[C@]12OC(=O)CCC | 69.7* | 9.9 | 2.5
C/C=C(\C)[C@H](O)[C@H](C)/C=C(C)/C=C/C/C(C)=C/Cc1[nH]c(OC)c(OC)c(=O)c1C | 55.4 | -8.4 | 96.2*
COc1ccc2c(c1OC)C(=O)O[C@H]2[C@H]1c2cc3c(cc2CCN1C)OCO3 | 53.5 | x | -3.3
O=[N+]([O-])c1ccc(O)c([N+](=O)[O-])c1 | 50.0 | x | 104.8*
SMILES | Shh pathway inh | PD-1 reverse act | MITF inh
C/C=C(/C)C(=O)O[C@H]1C(C)=C2[C@H]([C@@H]1OC(=O)CCCCCCC)[C@@](C)(OC(C)=O)C[C@H](OC(=O)CCC)[C@@]1(O)[C@H]2OC(=O)[C@@]1(C)O | 103.0* | x | 104.7*
CC(=O)NC1C(OC2OC(CC(O)C3OC(n4ccc(=O)[nH]c4=O)C(O)C3O)C(O)C(O)C2NC(=O)/C=C/CCCCCCCCCC(C)C)OC(CO)C(O)C1O (stereo unspecified) | 107.9* | -3.9 | 60.2
C=CC/C=C\C/C=C\CCCCCCCc1cc(O)cc(O)c1 | 28.1 | 1.4 | 5.8
C=CC1C[N+]2([O-])CCC1CC2C(O)c1ccnc2ccc(OC)cc12 (stereo unspecified) | -37.3 | x | x
COCc1cc(OC(=O)N(C)C)nc(-c2ccncc2)n1 | x | -1.3 | -21.1
CCOC(=O)c1cc(C(C)(C)C)nc(OC(=O)N(C)C)c1C#N | 27.0 | -0.6 | -0.5
CO[C@H]1[C@@H](O)[C@@H](C)O[C@@H](O[C@@H]2C=C3C(OC(C)=O)CC4(O)C(CC[C@]5(C)[C@@H](C6=CC(=O)OC6)CC[C@]45O)[C@@]3(C)CC2)[C@@H]1O (stereo partly specified) | -1.9 | -29.5 | 35.5
CN1CCc2nc3sc(C(=O)C(C)(C)C)c(N)c3cc2C1 | u | -0.8 | 40.8
COc1cc([C@@H]2c3cc4c(cc3[C@@H](O)C3COC(=O)C32)OCO4)cc(OC)c1O (stereo partly specified) | 90.3* | x | 43.6
Cc1c(O)c(C(=O)O)c(O)c2c1[C@H](C)[C@@H](C)OC2=O | -4.1 | 0.5 | 11.0
COc1cc2c(cc1O)CCNC2C (stereo unspecified) | 0.5 | x | -14.0
COc1cc([C@@H]2c3cc4c(cc3[C@H](OC(C)=O)[C@H]3COC(=O)[C@@H]23)OCO4)cc(OC)c1OC | 8.1 | x | 37.2
N#CC(O[C@@H]1O[C@H](CO)[C@@H](O)[C@H](O)[C@H]1O)c1ccccc1 (stereo partly specified) | -30.3 | 0.9 | -5.4
CC(C)N(C(=O)CCl)c1ccccc1 | 70.5* | x | 13.8
CN1Cc2c(ccc3c2OCO3)[C@@H]2[C@H]1c1cc3c(cc1C[C@@H]2O)OCO3 | -7.5 | 0.4 | 22.7
C[C@H]1CC[C@@H]2[C@@H](C)[C@H]3[C@H](C[C@H]4[C@@H]5CC=C6CC(O[C@@H]7O[C@H](CO)[C@@H](O)[C@H](O[C@@H]8O[C@H](CO)[C@@H](O)[C@H](O)[C@H]8O)[C@@H]7O[C@@H]7O[C@@H](C)[C@H](O)[C@@H](O)[C@H]7O)CC[C@]6(C)[C@H]5CC[C@]34C)N2C1 (stereo partly specified) | 25.2 | -4.7 | 51.9
CCc1cccc(C)c1N(C(=O)CCl)C(C)COC (stereo unspecified) | -60.5 | x | 3.2
O=C(CCl)c1cc(Br)c(Br)s1 | -32.7 | -26.2 | 11.4
